Laboratory results reported in PubChem BioAssay (NCATS).
“And” between values parts separate entries of the source, which are not always exact repeats. Identical values can stand only once. A number with no mark means an inactive call. Inconclusive results are not listed. The source made the active and inactive calls. Unless noted, calls come from the whole dose curve; as a rule, active = well fitted curve in either direction with a large enough effect (not every such curve was filed as active); inconclusive = small, poorly fitted or top-dose-only effect, or another doubt; inactive = flat fitted curve, though single readings scatter.

Tests used:
[1] = AP1 Signaling Pathway (AID 357); note: % is set by controls: 0 for no effect and ±100 for the full control effect
Summary of the method: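 AP-1-bla ME-180 cells with beta-lactamase reporter under AP-1 response element, stimulated with EC50 EGF; compounds titrated, 5 hours at 37 degrees Celsius. CCF4 read at 460/530 nm ratio; positive and negative modulators judged by AC50.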

[2] = Stat Signaling Pathway (AID 446); conditions: ME-180 (cervical carcinoma) SIE beta-lactamase reporter, IL-6 stimulated, 5 h; at 38 µM (top of the series) unless noted;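 note: ME-180 cervical cancer cells given 40 pM IL-6 alongside compound; SIE-controlled beta-lactamase reporter measured as 460/530 nm FRET emission ratio; % is set by controls: 0 for no effect and ±100 for the full control effect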
Summary of the method: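 Overnight-plated ME-180 cells bearing a STAT Inducible Element beta-lactamase reporter; 5 h co-exposure to compound and 40 pM IL-6; values normalized to 300 pM IL-6 and 125 nM JAK inhibitor controls.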

[3] = target: Glucocorticoid receptor (Homo sapiens) (UniProt P04150); assay: GR-GFP Redistribution (AID 450;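 active = compounds whose dose series gives a full or clear partial fitted curve of increased nuclear translocation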; note: potency is the fitted concentration of half-maximal effect); conditions: U2OS GR-GFP nuclear translocation, laser cytometry, 2 h
[4] = target: Glucocorticoid receptor (Homo sapiens) (UniProt P04150); assay: GR-EFC Redistribution (AID 451; calls by dose curve; note: potency is the fitted concentration of half-maximal effect); conditions: CHO-K1 GR-EFC translocation, beta-gal luminescence, 2 h
Summary of the method: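 CHO-K1 cells stably expressing nuclear-localized β-gal enzyme acceptor and GR fused C-terminally to the enzyme donor fragment; ligand-driven nuclear translocation restores β-gal by complementation. Compounds titrated up to 46 uM final, 2 h at 37 °C; luminescence read.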

[5] = target: Mitogen-activated protein kinase 10 (Mus musculus) (UniProt Q61831); assay: JNK3 AlphaScreen Assay (AID 530);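 note: kinase came from lysate of stimulated human HepG2 cells; signal reports phosphorylation of biotinylated GST-cJun 1-79 at Ser73 with 10 µM ATP; % is set by controls: 0 for no effect and ±100 for the full control effect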
Summary of the method: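 Phosphorylation of biotinylated GST-cJun(1-79) at Ser73 is measured by AlphaScreen proximity luminescence. Enzyme is JNK3 in HepG2 lysates activated with interleukin-1beta and tumor necrosis factor alpha; ATP is 10 uM final.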

[6] = NFAT Signaling Pathway (AID 444); conditions: Jurkat NFAT-bla M1, carbachol, beta-lactamase ratio, 5 h; at 38 µM (top of the series) unless noted;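 note: carbachol stimulus at about its EC50 of 1 µM final; % is set by controls: 0 for no effect and ±100 for the full control effect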
Summary of the method: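 Jurkat cells carrying an NFAT-driven β-lactamase reporter and co-transfected muscarinic M1 receptor were treated with compound plus carbachol (1 uM final, an EC50 level) for 5 h at 37 °C. CCF4 loading followed for 1 h at RT; 460/530 nm ratio gave %activity.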

[7] = target: Cytochrome P450 1A2 (Homo sapiens) (UniProt P05177); assay: p450-cyp1a2 (AID 410; calls by dose curve;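 note: -100% = full effect of reference inhibitor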)
Summary of the method: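 O-Demethylation of luciferin 6' methyl ether by human CYP1A2 is monitored as luciferase luminescence. Substrate sits at Km (100uM); enzyme is 20nM. Values are scaled to 57 uM furafylline as maximal inhibition.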

[8] = Cell Viability - BJ (AID 421; calls by dose curve;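 note: potency is the fitted concentration of half-maximal effect; cells exposed to compound for 40 hours at 37 °C before readout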); conditions: BJ fibroblast viability, qHTS
Summary of the method: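 Quantitative HTS: ATP depletion in BJ cells after 40 hr compound exposure in complete culture medium, detected with CellTiter-Glo; AC50 from standard Hill fits.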

[9] = Cell Viability - Jurkat (AID 426;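 active = dose-dependent loss of cell ATP signal giving a full or clear fitted curve, ranked by lower potency value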;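 note: potency is the fitted concentration of half-maximal effect; cells exposed to compound for 40 hours at 37 °C before ATP read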); conditions: qHTS
Summary of the method: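 Cells of the human T-cell leukemia line Jurkat (E6-1) are seeded at 5000 per well, treated with compound across a concentration range for 40 hours at 37 °C, then lysed with CellTiter-Glo; luminescence reports ATP.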

[10] = Cell Viability - Hek293 (AID 427;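 active = compounds whose dose-response curve shows a full or clear partial loss of cell viability, called from curve shape rather than a numeric limit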;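 note: potency is the fitted concentration of half-maximal effect; cells exposed to compound for 40 hours at 37 °C before reading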); conditions: qHTS
Summary of the method: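 AC50 values derive from Hill-modelled concentration-response of ATP-based luminescence, normalized between DMSO-only and 100 uM tamoxifen controls. Cells were exposed in complete culture medium for 40 hr at 37 °C before detection.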

[11] = Cell Viability - HepG2 (AID 433; calls by dose curve;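 note: potency is the fitted concentration of half-maximal effect; potency for ATP loss meaning cytotoxicity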); conditions: qHTS
Summary of the method: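 ATP luminescence (CellTiter-Glo) after 40 h compound exposure, 37 °C, HepG2, 1500 cells/well, complete medium. Normalized: DMSO = basal, 100 uM tamoxifen = 100% inhibition. AC50 via standard Hill equation.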

[12] = Cell Viability - MRC5 (AID 434; calls by dose curve;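 note: potency is the fitted concentration of half-maximal effect; potency reflects cytotoxicity seen as loss of intracellular ATP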); conditions: MRC5 lung fibroblast viability, qHTS
Summary of the method: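 Decrease in intracellular ATP, quantified by luciferase light output, reflects compound toxicity toward MRC5 cells exposed for 40 hr in complete culture medium. Concentration-response curves, scaled between DMSO and 100 uM tamoxifen, gave AC50 values.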

[13] = Cell Viability - SK-N-SH (AID 435; calls by dose curve; note: potency is the fitted concentration of half-maximal effect); conditions: SK-N-SH neuroblastoma cell viability qHTS
Summary of the method: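 CellTiter-Glo ATP luminescence, 20 min RT read; cells pre-plated 5 hr, compound 40 hr at 37 °C, 1500 cells/well, complete medium. Normalized DMSO = 0, 100 uM tamoxifen = 100% inhibition; Hill-fit AC50.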

[14] = Cell Viability - N2a (AID 540; active = well fitted cell-killing curve with a large enough effect; note: nearly all actives have a fitted effect of over 45% in size; note: potency is the fitted concentration of half-maximal effect;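 for activity change, negative = cytotoxicity: plate controls were DMSO alone for no effect and tamoxifen control for full effect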); conditions: N2a mouse neuroblastoma cell viability; activity change, negative = cytotoxicity: at 92.2 µM (top of the series)
Summary of the method: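 Cytotoxicity was scored as loss of cellular ATP in N2a cells, a mouse neuroblastoma line. Compounds are applied in a qHTS concentration series for 40 hr at 37 °C.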

[15] = Cell Viability - NIH 3T3 (AID 541; active = well fitted cell-killing curve with a large enough effect; note: nearly all actives have a fitted effect of over 25% in size; note: potency is the fitted concentration of half-maximal effect;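 for activity change, negative = cytotoxicity: plate controls were DMSO alone for no effect and tamoxifen positive control for full effect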); conditions: NIH 3T3 cell viability, qHTS; activity change, negative = cytotoxicity: at 92.2 µM (top of the series)
Summary of the method: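 Cells seeded at 1000/well, rested 5 hr at 37 °C, then dosed and incubated 40 hr at 37 °C. CellTiter-Glo added, 20 min room temperature, luminescence read. AC50 by Hill fit.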

[16] = Cell Viability - H-4-II-E (AID 543; active = well fitted cell-killing curve with a large enough effect; note: nearly all actives have a fitted effect of over 35% in size; note: potency is the fitted concentration of half-maximal effect)
Summary of the method: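 Cells seeded at 1500 per well and rested 5 hr; compounds added; 40 hr incubation at 37 °C; CellTiter-Glo added, 20 min at room temperature; luminescence read. Hill-equation fits gave AC50.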

[17] = Cell Viability - SH-SY5Y (AID 544; active = well fitted cell-killing curve with a large enough effect; note: nearly all actives have a fitted effect of over 55% in size; note: potency is the fitted concentration of half-maximal effect)
Summary of the method: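 Cells were plated at 1500 per well and allowed 5 hr at 37 °C. Compounds were added across a concentration range and incubated 40 hr at 37 °C. CellTiter-Glo was added for 20 min at room temperature before luminescence reading.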

[18] = Cell Viability - Renal Proximal Tubule (AID 545; active = well fitted cell-killing curve with a large enough effect;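 note: 0% = DMSO only and -100% = 100 µM tamoxifen; nearly all actives have a fitted effect of over 40% in size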); conditions: renal proximal tubule cells viability; activity change, negative = cytotoxicity: at 91.7 µM (top of the series)
Summary of the method: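 Rat kidney proximal tubule cells, freshly isolated; 1000 cells/well, 5 hr settle, compound 40 hr 37 °C. CellTiter-Glo 20 min RT, luminescence read. AC50 by standard Hill fit.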

[19] = Cell Viability - Mesenchymal (AID 546; active = well fitted cell-killing curve with a large enough effect;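 note: cells exposed to compound for 40 hours before reading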; note: potency is the fitted concentration of half-maximal effect;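 for activity change, negative = cytotoxicity: 0% = DMSO only and -100% = 100 µM tamoxifen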)
Summary of the method: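 In this qHTS cytotoxicity format, glomerulus-derived human mesenchymal kidney cells received compound for 40 hr, then luciferase-based ATP quantitation. Concentration-response data were fitted with the Hill equation.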

Chain of Glucocorticoid receptor (Homo sapiens) (P04150 whole entry, looked up, the tested form may be a part): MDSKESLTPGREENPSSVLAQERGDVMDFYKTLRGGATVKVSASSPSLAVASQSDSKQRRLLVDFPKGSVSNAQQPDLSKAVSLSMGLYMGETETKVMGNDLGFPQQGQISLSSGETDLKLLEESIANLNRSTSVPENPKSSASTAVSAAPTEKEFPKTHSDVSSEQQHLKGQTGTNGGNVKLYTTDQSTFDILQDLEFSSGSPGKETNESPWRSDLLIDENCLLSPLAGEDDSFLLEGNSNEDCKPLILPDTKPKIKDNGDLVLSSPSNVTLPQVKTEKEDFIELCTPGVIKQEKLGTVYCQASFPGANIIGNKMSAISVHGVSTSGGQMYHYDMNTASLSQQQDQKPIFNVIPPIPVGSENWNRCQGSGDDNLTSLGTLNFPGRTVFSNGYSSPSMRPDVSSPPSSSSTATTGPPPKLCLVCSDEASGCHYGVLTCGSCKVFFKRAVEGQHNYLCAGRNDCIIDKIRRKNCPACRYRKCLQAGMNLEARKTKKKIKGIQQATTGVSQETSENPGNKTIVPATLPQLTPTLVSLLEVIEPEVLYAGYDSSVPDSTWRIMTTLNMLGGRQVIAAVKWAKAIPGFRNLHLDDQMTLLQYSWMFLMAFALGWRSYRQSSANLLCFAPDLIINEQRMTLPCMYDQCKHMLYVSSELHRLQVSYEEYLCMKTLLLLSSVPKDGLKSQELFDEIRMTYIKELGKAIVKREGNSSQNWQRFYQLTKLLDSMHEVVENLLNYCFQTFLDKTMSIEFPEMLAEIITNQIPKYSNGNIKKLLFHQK
Chain of Cytochrome P450 1A2 (Homo sapiens) (P05177 whole entry, looked up): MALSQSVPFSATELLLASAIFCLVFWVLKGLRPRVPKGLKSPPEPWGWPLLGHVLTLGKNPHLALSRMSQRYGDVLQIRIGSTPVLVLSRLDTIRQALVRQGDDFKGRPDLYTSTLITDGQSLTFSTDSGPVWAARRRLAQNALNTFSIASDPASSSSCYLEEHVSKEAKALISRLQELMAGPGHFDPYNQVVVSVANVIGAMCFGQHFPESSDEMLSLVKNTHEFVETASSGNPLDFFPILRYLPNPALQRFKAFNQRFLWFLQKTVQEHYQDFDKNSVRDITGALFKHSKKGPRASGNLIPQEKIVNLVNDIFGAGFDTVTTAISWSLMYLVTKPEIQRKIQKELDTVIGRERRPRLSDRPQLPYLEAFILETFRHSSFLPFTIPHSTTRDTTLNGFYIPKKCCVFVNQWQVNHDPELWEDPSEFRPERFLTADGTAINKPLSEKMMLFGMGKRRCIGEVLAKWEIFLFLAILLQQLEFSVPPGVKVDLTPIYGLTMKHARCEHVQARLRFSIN

## CCCCCCC(C)(C)c1ccc([C@@H]2C[C@H](O)CC[C@H]2CCCO)c(O)c1
[1]
  outcome: inactive
[2]
  activity, negative = inhibition: -25.8%
[3]
  Potency: > 46 µM
[4]
  Potency: > 46 µM
[5]
  outcome: inactive

## c1ccc2cc(CC3=NCCN3)ccc2c1
[1]
  outcome: inactive
[6]
  activity change, negative = inhibition: -0.608%
[2]
  activity, negative = inhibition: -3.81%
[5]
  outcome: inactive

## CCC(=O)O[C@@](Cc1ccccc1)(c1ccccc1)[C@@H](C)CN(C)C
[1]
  outcome: inactive
[6]
  activity change, negative = inhibition: -25.8% [at 17.2 µM]
[2]
  activity, negative = inhibition: 5.74% [at 17.2 µM]
[5]
  outcome: inactive

## NCCc1ccc(S(=O)(=O)F)cc1
[1]
  outcome: inactive
[6]
  activity change, negative = inhibition: 2.53%
[3]
  Potency: > 46 µM
[4]
  Potency: > 46 µM
[5]
  outcome: inactive

## CCCN(CCC)[C@H]1CCc2c(F)ccc(O)c2C1
[1]
  outcome: inactive
[2]
  activity, negative = inhibition: 3.16% and 1.48%
[3]
  Potency: > 46 µM
[4]
  Potency: > 46 µM
[5]
  outcome: inactive

## CCCn1c(=O)c2[nH]c(C3CCCC3)nc2n(CCCOC(=O)c2ccc(S(=O)(=O)F)cc2)c1=O
[7]
  Potency: inactive
[6]
  activity change, negative = inhibition: -34.5%
[2]
  activity, negative = inhibition: -25.7%
[3]
  Potency: > 46 µM
[4]
  Potency: > 46 µM

## C[N+](C)(C)CCOC(=O)CBr
[1]
  outcome: inactive
[6]
  activity change, negative = inhibition: 13.9%
[2]
  activity, negative = inhibition: -5.3%
[3]
  Potency: > 46 µM
[4]
  Potency: > 46 µM
[5]
  outcome: inactive

## CN(N=O)c1ccc(O)c(O)c1
[1]
  outcome: inactive
[6]
  activity change, negative = inhibition: 0.97%
[3]
  Potency: > 46 µM
[4]
  Potency: > 46 µM

## CCCN(CCC)CCc1ccc(O)c(O)c1
[1]
  outcome: inactive
[6]
  activity change, negative = inhibition: -10.2%
[2]
  activity, negative = inhibition: -14.3%
[3]
  Potency: > 46 µM
[4]
  Potency: > 46 µM
[5]
  outcome: inactive

## CC(C)(C)c1cc(C=C(C#N)C#N)cc(C(C)(C)C)c1O
[1]
  outcome: inactive
[6]
  activity change, negative = inhibition: -108% (active)
[3]
  Potency: > 46 µM
[4]
  Potency: > 46 µM
[5]
  outcome: inactive

## NCCCP(=O)(O)O
[1]
  outcome: inactive
[6]
  activity change, negative = inhibition: -4.18%
[2]
  activity, negative = inhibition: 26.4%
[3]
  Potency: > 46 µM
[4]
  Potency: > 46 µM
[5]
  outcome: inactive

## C[N+](C)(C)CC#CCN1CCCC1=O
[1]
  outcome: inactive
[3]
  Potency: > 46 µM
[4]
  Potency: > 46 µM
[5]
  outcome: inactive

## C[N+]1(C)[C@@H]2CC[C@H]1CC(OC(=O)c1c[nH]c3ccccc13)C2 (some centres undefined)
[1]
  outcome: inactive
[3]
  Potency: > 46 µM
[4]
  Potency: > 46 µM
[5]
  outcome: inactive

## CCCn1c(C)c(C(=O)c2ccc3ccccc3c2)c2ccccc21
[1]
  outcome: inactive
[2]
  activity, negative = inhibition: -13.9%
[3]
  Potency: > 46 µM
[4]
  Potency: > 46 µM
[5]
  outcome: inactive

## OCc1cnc[nH]1
[1]
  outcome: inactive
[6]
  activity change, negative = inhibition: 7.81%
[3]
  Potency: > 46 µM
[4]
  Potency: > 46 µM

## C[N+]1(C)CCc2cc3c(cc2[C@H]1[C@@H]1OC(=O)c2c1ccc1c2OCO1)OCO3
[1]
  outcome: inactive
[6]
  activity change, negative = inhibition: -19.2% [at 17.2 µM]
[3]
  Potency: > 20.6 µM

## O=S(=O)(O)c1cc(O)ccc1O
[1]
  outcome: inactive
[6]
  activity change, negative = inhibition: -8.18% [at 17.2 µM]
[2]
  activity, negative = inhibition: 11.9% [at 17.2 µM]
[3]
  Potency: > 20.6 µM
[4]
  Potency: > 20.6 µM
[5]
  outcome: inactive

## COc1ccc2[nH]cc(CCN)c2c1
[1]
  outcome: inactive
[6]
  activity change, negative = inhibition: -0.77%
[2]
  activity, negative = inhibition: -1.18%
[3]
  Potency: > 46 µM
[4]
  Potency: > 46 µM
[5]
  outcome: inactive

## Cc1c2ccncc2c(C)c2c1[nH]c1ccccc12
[1]
  outcome: inactive
[2]
  activity, negative = inhibition: 128% [activator] [at 17.2 µM] (active) and 142% [activator] [at 17.2 µM] (active)
[3]
  Potency: > 46 µM and > 20.6 µM
[4]
  Potency: > 46 µM and > 20.6 µM
[5]
  outcome: inactive

## C[C@H](N)CN1CCc2ccc(Br)cc21
[1]
  outcome: inactive
[2]
  activity, negative = inhibition: -29.5%
[3]
  Potency: > 46 µM
[4]
  Potency: > 46 µM

## O=[N+]([O-])c1ccc2nc(N3CCNCC3)ccc2c1
[1]
  outcome: inactive
[6]
  activity change, negative = inhibition: 4.11%
[2]
  activity, negative = inhibition: 2.58%
[3]
  Potency: > 46 µM
[4]
  Potency: > 46 µM
[5]
  outcome: inactive

## CC(=O)NBr
[1]
  outcome: inactive
[6]
  activity change, negative = inhibition: -0.158%
[3]
  Potency: > 46 µM
[4]
  Potency: > 46 µM
[5]
  outcome: inactive

## C[C@H]1CC[C@@H]2[C@@H](C)[C@H]3[C@H](C[C@H]4[C@@H]5CC=C6CC(O[C@@H]7O[C@H](CO)[C@H](O)[C@H](O[C@@H]8O[C@H](CO)[C@@H](O)[C@H](O)[C@H]8O)[C@H]7O[C@H]7O[C@@H](C)[C@H](O)[C@@H](O)[C@H]7O)CC[C@]6(C)[C@H]5CC[C@]34C)N2C1 (some centres undefined)
[8]
  Potency: 35 µM (active)
[9]
  Potency: 32.5 µM (active)
[10]
  Potency: 39.3 µM (active)
[11]
  Potency: 23.7 µM (active)
[12]
  Potency: 45 µM (active)
[13]
  Potency: 24.8 µM (active)
[5]
  outcome: inactive
[14]
  Potency: 31.6 µM (active)
[15]
  Potency: 31.6 µM (active)
[16]
  Potency: 31.6 µM (active)
[17]
  Potency: 31.6 µM (active)
[18]
  activity change, negative = cytotoxicity: -101% (active)
[19]
  Potency: 31.6 µM (active)

## CCCCCCCCOC(=O)c1ccccc1C(=O)OCCCCCCCC
[8]
  Potency: > 92 µM
[10]
  Potency: > 92 µM
[11]
  Potency: > 92 µM
[12]
  Potency: > 92 µM
[13]
  Potency: > 92 µM
[5]
  outcome: inactive
[14]
  Potency: inactive
[15]
  Potency: inactive
[16]
  Potency: inactive
[17]
  Potency: inactive
[18]
  Potency: inactive
[19]
  Potency: inactive

## [O]=[Cd]
[8]
  Potency: > 92 µM
[9]
  Potency: > 92 µM
[10]
  Potency: > 92 µM
[11]
  Potency: > 92 µM
[12]
  Potency: > 92 µM
[13]
  Potency: > 92 µM
[14]
  Potency: inactive
[15]
  Potency: inactive
[16]
  Potency: inactive
[17]
  Potency: inactive
[18]
  Potency: inactive
[19]
  Potency: inactive
